This is a sample that favours compounds with a hit; in the whole collection about 14% have one here.
Pf growth 96h = P. falciparum growth inhibition at 96 hour, primary screen for plastid delayed-death inhibitors; P. falciparum luciferase reporter growth, 96 h; AID 504834; Potency, µM (titrated, usually from 28.7 µM), inactives show top-dose activity change, negative = inhibition, most hits filed as inhibitors; 320,000 tested, 6.9% active; further: potency means the concentration at half of the fitted maximal effect
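Delayed-death screen, second-generation endpoint: infected erythrocytes, 2% hematocrit, 0.05% parasitemia final; 96 hours at 37 C, 5% CO2; luciferase detection reagent; luminescence decrease equals reduced growth.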
HCV inhibitor = HCV inhibition; Potency, µM (top dose mostly 41.8 µM), for the others: at the highest dose activity change, negative = inhibition, hits mostly inhibitors; Huh7.5.1 HCVcc-Cre infection, luciferase reporter, 44 h; 340,000 tested, 3.4% active; further: potency means the concentration at half of the fitted maximal effect
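Reporter virus HCVcc-Cre (~0.5 moi) infects cells exposed to compound; seeding density 1,000 cells/well with 4 h settling beforehand. Luminescence, 15 sec read, taken 44 h post-infection following a 15 min RT substrate incubation.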
Lassa entry inh = inhibitors of Lassa virus binding or cell entry | Potency, µM (series often up to 37.9 µM), for inactives: at the top dose activity change, negative = inhibition, actives largely listed as inhibitors | Lassa virus pseudotype entry inhibition, cell reporter | AID 540256 | 300,000 tested, 1.2% active; calls by dose curve; tested in HEK293 cells; further: potency means the concentration at half of the fitted maximal effect; nearly all actives have a fitted effect of over 50% in size
Pf growth 48h = inhibits P. falciparum growth in the first generation, 48 h; P. falciparum luciferase growth in erythrocytes, 48 h; Potency, µM (titrated, usually from 28.7 µM), inactives show at the top dose activity change, negative = inhibition, hits mostly inhibitors; 310,000 tested, 5.9% active; AID 504832; further: potency means the concentration at half of the fitted maximal effect
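Here the parasites carry a stable luciferase gene and grow inside erythrocytes in Albumax-based RPMI medium with compound for one erythrocytic cycle. Activity is scored as loss of luminescent signal.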
HCMV inh = blocks human cytomegalovirus replication. activity change, negative = inhibition, % at 57.5 µM. HFF cells, HCMV-luciferase reporter, 72 h; hits give low values. 410,000 tested, 4.5% active; in the data active means activity change below about -60%; inconclusive means no clear call, values can overlap the other calls; inactive means above about -39%
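Human foreskin fibroblasts infected with luciferase-reporter HCMV at MOI 1 PFU/cell, compounds at two doses. Luciferase measured 72 h post infection; normalized to buffer-only basal and Salinomycin (10uM) controls.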
MARV entry inh = blocks Marburg virus binding to or entry into cells. Potency, µM (series often up to 37.8 µM), without a hit: at the highest dose activity change, negative = inhibition, actives largely listed as inhibitors. 300,000 tested, 1.8% active. AID 540276. Marburg virus pseudotyped entry inhibition, cell reporter; calls by dose curve; tested in HEK293 cells; further: potency means the concentration at half of the fitted maximal effect
The depositor's hits bear a star; u = inconclusive; x = no result shown; ! = repeats disagree; [ ] = dose if it differs, or a comment. Unless noted, the call rests on the fitted dose curve; in most records, active means well fitted inhibition curve with a large enough effect; inconclusive means small, poorly fitted or top-dose-only effect, or another doubt; inactive means no such curve, though single readings can be large or run the other way. On the % scale 0 is the no-effect control and ±100 the full control effect.

SMILES	Pf growth 96h	HCV inhibitor	Lassa entry inh	Pf growth 48h	HCMV inh	MARV entry inh
O=C(/C=C/c1ccccc1)CC(O)(c1ccccc1)C(F)(F)C(F)F (stereo not given)	7.4µM*	u	u	x	u	u
CCN(CC)C(=O)CSc1nc(C)cc(C)c1C#N	95%	5%	8%[46.1 µM]	-2%	-15	1%[46.1 µM]
CCOc1cc(N2CCOCC2)c(OCC)cc1NC(=O)c1c(C)noc1C	1%	4%	28%	13%	-4	16%
COc1ccccc1/C=C1\SC(=S)N(CCC(=O)NCCc2ccc(O)cc2)C1=O	u	u	u	u	-75*	u
CSc1ccc(CNCCCN(C)C)cc1	63%	5µM*	u	u	-39	u
Clc1cccc(Cl)c1/C=C/c1nc2ccccc2[nH]1	-99%	u	u	u	x	u
CCOC(=O)c1cnc(SCC(=O)Nc2ccc(NC(C)=O)c(OC)c2)nc1N	39%	12%	-6%	11%	11	u
Cc1ccnc2c1ccc1cccnc12	0.83µM*	2.2µM*	u	1.2µM*	-98*	u
COC(C(=O)NC1CCCCCCC1)c1ccccc1 (stereo not given)	3.3µM*	7%	-3%	-2%	-7	u
O=C(Nc1ccn(-c2ccccc2)n1)c1ccc(S(=O)(=O)N2CCCCCC2)cc1	u	u	4%	1µM*	u	-12%
CCOc1ccc(C(=O)NC(C)CCc2ccccc2)cc1 (stereo not given)	-32%	-6%	x	-4%	28	x
O=C(NCc1ccc2c(c1)OCO2)c1ccc(CS(=O)Cc2cccc(Cl)c2)o1 (stereo not given)	25%	-19%	-29%[46.1 µM]	1%	-5	-25%[46.1 µM]
Cc1[nH]c2ccc(F)cc2c1CCN(Cc1cccnc1)C(=S)Nc1ccc(F)cc1	7.4µM*	u	x	4.1µM*	-4	x
CN1C(=O)[C@@](O)(c2cn(C)c3ccccc23)c2cc(F)ccc21	x	x	x	x	32	x
CCOC(=O)c1sc(N)c(C(=O)OC)c1C	22%	19%	6%	81%	-26	16%[46.1 µM]
N#Cc1c(NCc2ccccc2)ccnc1Cl	x	-20%	-23%	x	-69*	-12%
CC(C)C(C(=O)NCc1ccccc1)N(C)Cc1ccc(Cl)c(Cl)c1 (stereo not given)	x	x	x	x	-27	x
Cc1cc(C)cc(NC(=O)CSc2nc3ccccc3nc2N2CCCCC2)c1	9.3µM*	0%	x	u	-35	x
COc1ccc(C(=O)N2CCN(c3ccc(NC(=O)c4ccco4)cc3)CC2)cc1	0%	-7%	-15%	18%	-76*	-1%
O=C(NC(=S)NC1CCSC1=O)c1ccc([N+](=O)[O-])cc1 (stereo not given)	10µM*	x	x	25%	-22	x
COc1ccccc1-c1cnc(C(O)c2ccc(Cl)c(Cl)c2)[nH]1 (stereo not given)	x	x	x	x	-20	x
O=C(CSc1nc2[nH]ncc2c(=O)[nH]1)Nc1cc(C(F)(F)F)ccc1Cl	x	x	x	x	-1	x
Cc1ccccc1-n1c(=O)/c(=C/c2ccco2)s/c1=C(/C#N)C(=O)Nc1ccccc1	x	x	x	x	x	-28%
O=C(O)c1cccc(NC(=S)NC(=O)c2ccncc2)c1	9.3µM*	7%	u	32%	-18	-24%[46.1 µM]
CN(CC(=O)Nc1ccccc1Br)C(=O)CNC(=O)c1ccc(Oc2ccccc2)cc1	-11%	u	x	u	-63*	x
COc1cccc(-c2cc(C(=O)NCc3ccco3)no2)c1	u	-21%	u	x	71	-17%
Oc1[nH]c2ccccc2c1C1=NCCCC1	u	35µM*	8%	3%	-21	7%
Cc1cc2c(cc1C)-n1nnnc1C(N(C)CCc1ccccc1)C(=O)N2 (stereo not given)	x	x	x	x	-4	x
O=C(c1ccc(-c2ccccc2)cc1)c1ccc([N+](=O)[O-])cc1	34%	x	x	31%	x	x

Screens (PubChem)
